Results reported in PubChem BioAssay (Tox21).
Values joined by “and” are separate entries in the source; they are usually repeats but may differ in a detail not shown here. Equal values may be shown once. Records with an inconclusive call do not appear. Active and inactive are the calls of the source. Unless noted, calls come from the whole dose curve; as a rule, active = well fitted curve in the direction sought with a large enough effect in the repeat runs; inconclusive = weak or mixed curves; inactive = no such curve, though single readings can be large; an effect the other way counts as inactive or inconclusive.

Legend:
[1] = qHTS assay to identify small molecule agonists of the hypoxia (HIF-1) signaling pathway - cell viability counter screen (AID 1224844; calls by dose curve; note: nearly all actives have a fitted effect of over 50% in size)
In short: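 Multiplexed with the HRE beta-lactamase assay, this viability read used CellTiter-Glo luminescence (30 min, RT) on HRE-bla ME-180 cells treated 17 hrs with compounds in 0.5% dialyzed FBS medium.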

[2] = qHTS assay to identify small molecule agonists of H2AX (AID 1224845; active = well fitted activation curve with a large enough effect in the signal ratio in the repeat runs, not every such curve was filed as active; the % refers to the signal ratio)
In short: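 Wild-type CHO-K1 cells plated overnight, then exposed 3 hr at 37C to compounds at 15 concentrations (0.76% DMSO). Lysed, then HTRF anti-pH2AX(S139)-cryptate/anti-H2AX-d2 detection after 24 hr at room temperature; emissions 665 and 620 nm.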

[3] = qHTS assay to identify small molecule agonists of the hypoxia (HIF-1) signaling pathway (AID 1224846; active = well fitted activation curve with a large enough effect in the signal ratio in the repeat runs, not every such curve was filed as active; the % refers to the signal ratio)
In short: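 Hypoxia-pathway activation was scored as increased beta-lactamase from an HRE-controlled reporter in ME-180 cells; plated at 2,000 cells per well with 0.5% dialyzed FBS, they were exposed 17 hrs to compounds and then given CCF4-AM.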

[4] = qHTS assay to identify small molecule agonists of H2AX - cell viability counter screen (AID 1224847; calls by dose curve; note: top concentration of the series differs between compounds; nearly all actives have a fitted effect of over 30% in size)
In short: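 Counter-screen for viability: CellTiter-Glo ATP luminescence read after 3 h compound treatment (15-point titration, 0.76% DMSO final) of CHO-K1 cells at 37C, with 30 min room-temperature reagent incubation.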

[5] = qHTS RealTime-Glo MT Cell Viability Assay in HepG2 cells - 24 hour (AID 1224867); note: nearly all actives have a fitted effect of over 50% in size
In short: (§1)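 Viability was tracked continuously by NanoLuc luminescence from prosubstrate reduced by living HepG2 cells, at successive time points over 40 h of compound exposure. Cells with reagent were preincubated 5 h at 37 °C before compound addition.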

[6] = qHTS RealTime-Glo MT Cell Viability Assay in HEK293 cells - 32 hour (AID 1224868); note: top concentration of the series differs between compounds; nearly all actives have a fitted effect of over 50% in size
In short: (§2)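 Viability tracked continuously by luminescence as live cells reduce a prosubstrate for NanoLuc; HEK293 cells preincubated 5 h, compound-treated at 37 C, and read at 0, 8, 16, 24, 32 and 40 h.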

[7] = A CellTox Green Cytotoxicity Assay to monitor cytotoxicity in HEK293 cells - 0 hour (AID 1224869); note: nearly all actives have a fitted effect of over 50% in size
In short: (§3)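 Seeding of HEK293 cells together with cytotoxicity dye preceded a 5 h incubation at 37 C/5% CO2. Test compounds in DMSO were then added and fluorescence monitored across 40 h.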

[8] = qHTS RealTime-Glo MT Cell Viability Assay in HepG2 cells - 40 hour (AID 1224870); note: nearly all actives have a fitted effect of over 50% in size
In short: (§4)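 HepG2 cells mixed with RealTime-Glo MT reagents (NanoLuc plus cell-permeant prosubstrate) were seeded at 600 cells/well, incubated 5 h at 37 C/5% CO2, then pinned with compounds in DMSO; nonlytic luminescence tracked viability during 40 h treatment.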

[9] = A CellTox Green Cytotoxicity Assay to monitor cytotoxicity in HEK293 cells - 40 hour (AID 1224871); note: nearly all actives have a fitted effect of over 45% in size
In short: as §3

[10] = qHTS RealTime-Glo MT Cell Viability Assay in HEK293 cells - 16 hour (AID 1224872)
In short: as §2

[11] = qHTS RealTime-Glo MT Cell Viability Assay in HepG2 cells - 8 hour (AID 1224873); note: nearly all actives have a fitted effect of over 55% in size
In short: as §4

[12] = A CellTox Green Cytotoxicity Assay to monitor cytotoxicity in HEK293 cells - 24 hour (AID 1224875); note: nearly all actives have a fitted effect of over 45% in size
In short: as §3

[13] = A CellTox Green Cytotoxicity Assay to monitor cytotoxicity in HepG2 cells - 16 hour (AID 1224876); note: nearly all actives have a fitted effect of over 45% in size
In short: (§5)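 Nonlytic assay: viable cells exclude the dye, so fluorescence scales with cell death. HepG2 at 600 cells/well, compounds added after 5 h, signal read across 40 h.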

[14] = qHTS RealTime-Glo MT Cell Viability Assay in HepG2 cells - 32 hour (AID 1224877); note: nearly all actives have a fitted effect of over 55% in size
In short: as §1

[15] = A CellTox Green Cytotoxicity Assay to monitor cytotoxicity in HepG2 cells - 24 hour (AID 1224878); note: nearly all actives have a fitted effect of over 45% in size
In short: as §5

[16] = A CellTox Green Cytotoxicity Assay to monitor cytotoxicity in HepG2 cells - 40 hour (AID 1224879); note: nearly all actives have a fitted effect of over 40% in size
In short: as §5

[17] = qHTS assay to identify small molecule antagonists of the estrogen related receptor (ERR) signaling pathway from Tox21 library (AID 1224848); note: nearly all actives have a fitted effect of over 50% in size; note: potency is the fitted concentration of half-maximal effect
In short: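 Screening used an ERR reporter line supplied by NTP, exposed for 18 h at 37 C to library compounds delivered in DMSO. Signal was luciferase luminescence developed with ONE-Glo at room temperature for 30 min.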

[18] = qHTS assay to identify small molecule agonists of the estrogen related receptor (ERR) signaling pathway from Tox21 library (AID 1224849; calls by dose curve; note: nearly all actives have a fitted effect of over 15% in size); settings: ERR reporter cell line, ONE-Glo luciferase, 18 h; at 92.4 µM (top of the series) unless noted
In short: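 Six hours post-seeding at 37 C/5% CO2, ERR cells receive DMSO-solubilised compounds; after 18 h at 37 C, ONE-Glo reagent is applied and luminescence recorded.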

[19] = qHTS RealTime-Glo MT Cell Viability Assay in HEK293 cells - 40 hour (AID 1224874); settings: RealTime-Glo luminescence; max response: hits give low values; note: nearly all actives have a fitted effect of over 50% in size
In short: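 Tox21 screen in HEK293 using RealTime-Glo MT chemistry, with cells and reagent co-dispensed. Luminescence proportional to viable cell number was captured at intervals during 40 h compound exposure at 37 C.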
% is set by controls: 0 for no effect and ±100 for the full control effect.

O=C1CCCCC1Cl (stereo unspecified)
inactive: Potency [1] | outcome [2] | outcome [3] | Potency [4] | Potency [5] | Potency [6] | outcome [7] | Potency [8] | Potency [9] | Potency [10] | outcome [11] | Potency [12] | Potency [13] | Potency [14] | Potency [15] | Potency [16]

CN(C)CCN(C)C
inactive: Potency [1] | outcome [2] | outcome [3] | Potency [4] | Potency [17] | activity change, positive = activation [18] 9.25% | Potency [5] | Potency [6] | outcome [7] | Potency [8] | Potency [9] | Potency [10] | max response [19] 7.83% | Potency [12] | Potency [13] | Potency [14] | Potency [15] | Potency [16]

O=C(Cl)CCl
inactive: Potency [1] | outcome [2] | outcome [3] | Potency [4] | Potency [5] | Potency [6] | outcome [7] | Potency [8] | Potency [9] | Potency [10] | outcome [11] | max response [19] 0.179% | Potency [12] | Potency [13] | Potency [14] | Potency [15] | Potency [16]

N#CN
inactive: Potency [1] | outcome [2] | outcome [3] | Potency [4] | Potency [5] | Potency [6] | outcome [7] | Potency [8] | Potency [9] | Potency [10] | outcome [11] | max response [19] 4.8% | Potency [12] | Potency [13] | Potency [14] | Potency [15] | Potency [16]

CCC(CC)(CNC(=O)CCCO)c1cccc(OC)c1
inactive: Potency [1] | outcome [2] | outcome [3] | Potency [4] | Potency [17] | activity change, positive = activation [18] 4.37% [at 42.5 µM] | Potency [5] | Potency [6] | outcome [7] | Potency [8] | Potency [9] | outcome [11] | max response [19] 4.41% | Potency [12] | Potency [13] | Potency [14] | Potency [16]

CC[C@@H](CO)NC(=O)[C@@H]1C=C2c3cccc4c3c(cn4C)C[C@H]2N(C)C1
inactive: Potency [1] | outcome [2] | outcome [3] | Potency [4] | Potency [17] | Potency [5] | Potency [6] | outcome [7] | Potency [8] | Potency [9] | Potency [10] | outcome [11] | max response [19] -3.36% | Potency [12] | Potency [13] | Potency [14] | Potency [16]

CN(C)C1CCCCC1
inactive: Potency [1] | outcome [2] | outcome [3] | Potency [4] | Potency [17] | Potency [5] | outcome [7] | Potency [8] | Potency [9] | Potency [12] | Potency [13] | Potency [14] | Potency [15] | Potency [16]

C[C@H](CN1CCOCC1)C(C(=O)N1CCCC1)(c1ccccc1)c1ccccc1
active: Potency [17] 66.3 µM
inactive: Potency [1] | outcome [2] | outcome [3] | Potency [4] | Potency [5] | outcome [7] | Potency [8] | Potency [9] | outcome [11] | Potency [12] | Potency [13] | Potency [16]

ClCCCCCCCl
inactive: Potency [1] | outcome [2] | outcome [3] | Potency [4] | Potency [5] | Potency [6] | outcome [7] | Potency [8] | Potency [9] | Potency [10] | outcome [11] | max response [19] 5.82% | Potency [12] | Potency [13] | Potency [14] | Potency [15] | Potency [16]

ClCC1CO1 (stereo unspecified)
inactive: Potency [1] | outcome [2] | outcome [3] | Potency [4] | Potency [17] | activity change, positive = activation [18] -2.49% | Potency [5] | Potency [6] | outcome [7] | Potency [8] | Potency [9] | outcome [11] | max response [19] -2.45% | Potency [12] | Potency [13] | Potency [14] | Potency [15] | Potency [16]

COc1cc(CC(C)N)cc(OC)c1OC (stereo unspecified)
inactive: Potency [1] | outcome [2] | outcome [3] | Potency [4] | Potency [17] | activity change, positive = activation [18] 12.1% | Potency [5] | Potency [6] | outcome [7] | Potency [8] | Potency [9] | Potency [10] | Potency [12] | Potency [13] | Potency [14] | Potency [15] | Potency [16]

c1cncc([C@@H]2CCCCN2)c1
inactive: Potency [1] | outcome [2] | outcome [3] | Potency [4] | Potency [5] | Potency [6] | outcome [7] | Potency [8] | Potency [9] | Potency [10] | outcome [11] | Potency [12] | Potency [13] | Potency [14] | Potency [15] | Potency [16]

C=CC(=O)OCCN(C)C
inactive: Potency [1] | outcome [2] | outcome [3] | Potency [4] | Potency [17] | Potency [5] | outcome [7] | Potency [8] | Potency [9] | Potency [10] | outcome [11] | max response [19] 14.5% | Potency [12] | Potency [13] | Potency [14] | Potency [15] | Potency [16]

Cc1ccc(Cl)c(O)c1
inactive: Potency [1] | outcome [2] | outcome [3] | Potency [4] | Potency [17] | activity change, positive = activation [18] 6.81% [at 42.5 µM] | Potency [5] | Potency [6] | outcome [7] | Potency [8] | Potency [9] | Potency [10] | outcome [11] | Potency [12] | Potency [13] | Potency [15] | Potency [16]

CCOC(=O)COc1ccc(Cl)cc1Cl
inactive: Potency [1] | outcome [2] | outcome [3] | Potency [4] | Potency [5] | Potency [6] | outcome [7] | Potency [8] | Potency [9] | outcome [11] | max response [19] -3.04% | Potency [12] | Potency [13] | Potency [14] | Potency [15] | Potency [16]

CON(C)C(=O)Nc1ccc(Br)cc1
inactive: Potency [1] | outcome [2] | outcome [3] | Potency [4] | Potency [5] | Potency [6] | outcome [7] | Potency [8] | Potency [9] | Potency [10] | outcome [11] | max response [19] -9.38% | Potency [12] | Potency [13] | Potency [14] | Potency [15] | Potency [16]

C=CC1(C)OC(=O)N(c2cc(Cl)cc(Cl)c2)C1=O (stereo unspecified)
inactive: Potency [1] | outcome [2] | outcome [3] | Potency [4] | Potency [5] | Potency [6] | outcome [7] | Potency [8] | Potency [9] | Potency [10] | outcome [11] | max response [19] -8.21% and -20% | Potency [12] | Potency [14] | Potency [15] | Potency [16]

O=C(Cl)/C=C/C(=O)Cl
inactive: Potency [1] | outcome [2] | outcome [3] | Potency [4] | Potency [17] | Potency [5] | outcome [7] | Potency [8] | Potency [9] | Potency [10] | outcome [11] | Potency [12] | Potency [14] | Potency [15] | Potency [16]

C[C@]12C=CC(=O)C=C1CC[C@@H]1[C@@H]2CC[C@@]2(C)[C@H]1CC[C@]2(C)O
inactive: Potency [1] | outcome [2] | outcome [3] | Potency [4] | activity change, positive = activation [18] -17.6% [at 42.5 µM] | Potency [5] | Potency [6] | outcome [7] | Potency [8] | Potency [9] | Potency [10] | max response [19] -19.7% | Potency [12] | Potency [13] | Potency [14] | Potency [15]

CC(C)(C1CCC(O)CC1)C1CCC(O)CC1 (stereo unspecified)
inactive: Potency [1] | outcome [2] | outcome [3] | Potency [4] | Potency [5] | Potency [6] | outcome [7] | Potency [8] | Potency [9] | Potency [10] | outcome [11] | max response [19] -18.7% | Potency [12] | Potency [13] | Potency [16]
